The campaign covered roughly 290,000 compounds. About 3,000 (1%) were called active. Cut-off read from the data, not from the text of the source: active = inhibition mostly above about 36% (no sharp cut-off); inactive = mostly below about 34%. Shown is part of a subset that was picked to be rich in actives.
molecular target: T1, Nucleotide-binding oligomerization domain-containing protein 1, Homo sapiens (UniProt Q9Y239); assay: inhibition of NOD1-driven NF-kB reporter – cell-based, luminescence, uHTS, primary screen (AID 1578)
T1 sequence (whole entry): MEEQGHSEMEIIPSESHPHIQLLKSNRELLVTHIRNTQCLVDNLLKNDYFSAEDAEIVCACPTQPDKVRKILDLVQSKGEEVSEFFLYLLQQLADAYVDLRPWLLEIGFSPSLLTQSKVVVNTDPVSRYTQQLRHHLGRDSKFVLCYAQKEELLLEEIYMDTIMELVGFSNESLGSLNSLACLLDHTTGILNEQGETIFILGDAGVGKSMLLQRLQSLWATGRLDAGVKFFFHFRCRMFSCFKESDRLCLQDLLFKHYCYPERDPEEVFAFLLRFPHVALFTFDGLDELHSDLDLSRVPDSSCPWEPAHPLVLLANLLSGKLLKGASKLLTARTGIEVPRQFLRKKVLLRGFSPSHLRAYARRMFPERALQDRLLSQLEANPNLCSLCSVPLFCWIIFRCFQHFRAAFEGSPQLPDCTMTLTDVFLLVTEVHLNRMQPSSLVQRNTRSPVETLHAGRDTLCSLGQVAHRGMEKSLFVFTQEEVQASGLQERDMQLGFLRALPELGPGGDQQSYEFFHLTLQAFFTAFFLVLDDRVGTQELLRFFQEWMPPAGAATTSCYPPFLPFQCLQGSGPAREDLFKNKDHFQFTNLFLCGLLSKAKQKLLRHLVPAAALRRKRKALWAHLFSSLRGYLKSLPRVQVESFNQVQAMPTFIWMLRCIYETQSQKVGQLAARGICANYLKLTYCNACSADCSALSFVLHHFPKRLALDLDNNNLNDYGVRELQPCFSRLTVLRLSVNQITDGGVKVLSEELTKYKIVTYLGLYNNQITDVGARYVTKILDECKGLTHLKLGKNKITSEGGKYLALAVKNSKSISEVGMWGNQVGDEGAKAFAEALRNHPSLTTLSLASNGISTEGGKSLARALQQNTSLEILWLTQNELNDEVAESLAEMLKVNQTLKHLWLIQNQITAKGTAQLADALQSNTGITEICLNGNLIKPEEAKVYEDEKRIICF

outcome, active:
CC1=C(CO)C(=O)OC([C@@H](C)C2CC[C@H]3C4C[C@H]5O[C@]56[C@@H](O)C=CC(=O)[C@]6(C)C4CC[C@]23C)C1 (stereo partly drawn)
COc1ccc(-c2cc(C(F)(F)F)nc(S(=O)(=O)CCCC(=O)Nc3cccc(O)c3)n2)cc1OC
CC(=O)c1cccc(Nc2ncnc3ccc(Br)cc23)c1
COc1cc(C)c(Br)cc1S(=O)(=O)NCc1ccncc1
COc1ccc(-c2c[n+]3c(n2-c2ccc(C)cc2)CCCCC3)cc1.[Br-]
O=C(CSc1nnnn1C1CC2CCC1C2)Nc1ccnc2ccccc12 (stereo not drawn)
COc1ccccc1-c1nnc(Nc2nc3c(OC)cccc3s2)o1
CSc1nnc(NC(=O)c2nc(S(=O)(=O)Cc3ccc(C)cc3)ncc2Cl)s1
Cc1cccc(-n2c(SCC(=O)N3CCC(C(=O)O)CC3)nc3ccccc3c2=O)c1C
Cc1ccc(S(=O)(=O)Nc2cccc3ncccc23)s1
CCOC(=O)c1sc(NC(=O)c2cc(-c3ccccc3)nc3ccccc23)c(C#N)c1C
CC1=C(C(=O)OCc2ccc3c(c2)OCO3)C(c2ccc(F)cc2)NC(=O)N1 (stereo not drawn)
Cc1ccc(C)c(NC(=O)c2ccccc2NS(=O)(=O)c2cc([N+](=O)[O-])ccc2C)c1
O=C(Nc1ccc(Cl)c(Cl)c1)Nc1ccc(Br)cc1F
O=C(/C(=C\c1ccccc1)c1nc2ccccc2[nH]1)c1ccc(Cl)cc1
N#CC1=C(N)N2C(=C(C#N)C1c1ccc(Br)cc1)Nc1ccccc12 (stereo not drawn)
N#C/C(=C\C=C\c1ccccc1[N+](=O)[O-])C(=O)NC1CCCCC1
Cc1ccccc1N(Cc1cc(=O)[nH]c2ccccc12)C(=O)CCl
O=C(NCc1cccnc1)/C(=C/c1ccc(-c2ccc(Cl)cc2)o1)S(=O)(=O)c1ccccc1
O=C(COc1ccc(Br)cc1Cl)NC(=S)N1CCc2ccccc21
Cc1ccc(-c2csc(NC(=O)c3ccc4c(=O)n5c(nc4c3)CCCCC5)n2)cc1
c1ccc2c(c1)ncn2-c1ccc(-c2ccnc(-c3ccncc3)n2)cc1
COc1ccc2cc3c(N)nn(C(=O)C4CCC(C(C)(C)C)CC4)c3nc2c1 (stereo not drawn)
O=C(NCCCSc1ccccc1)c1cc(Cl)ccc1O
O=C(CSc1n[nH]c(-c2ccccn2)n1)Nc1ccc(Cl)cc1
C/C(=N\NC(=O)Cc1ccc(Cl)cc1)c1ccccn1
COc1cccc(C(=O)Nc2nc(-c3ccccc3)c(-c3ccccc3)o2)c1
Oc1c(Cl)cc(Cl)cc1/C=C/c1ccc2cccc(O)c2n1
Cc1cc(C)cc(NC(=O)CSc2nnc(Cc3cccn3C)n2-c2ccc(F)cc2)c1
O=C(NCCc1ccccc1)c1ccc2c(c1)OCCCO2
Cc1ccc2oc(Nc3nc(-c4ccccc4)cc(=O)[nH]3)nc2c1
Cn1nccc1C(=O)NC1CCCc2c1cnn2-c1ccc(C(C)(C)C)cc1 (stereo not drawn)
O=[N+]([O-])c1cccc(NC(=S)Nc2nc(-c3ccc(Cl)cc3Cl)cs2)c1
O=C(N/N=C/c1ccccn1)c1cc(-c2ccccc2)nc2ccccc12
O=C(NCC1CCN(Cc2ccc(Cl)cc2)CC1)C1CCCN(c2ncnc3c2nc2n3CCCCC2)C1 (stereo not drawn)
C=CCSc1nsc(NC(=O)Nc2cccc(C(C)=O)c2)n1
COc1ccc(-c2cnc(N)nc2-c2ccc(OC)cc2O)cc1
C#Cc1ccc([C@@H]2C=C(C(=O)N3CCN(Cc4ccccc4)CC3)O[C@H](OCCCCO)C2)cc1
N#Cc1c(NC(=O)CSc2ncn[nH]2)sc2c1CCCCC2
COc1ccc(C(=O)Nc2nc3ccccc3s2)c(OC)c1
Cc1ccc(NC(=O)Nc2nnc(-c3ccncc3)s2)cc1C
COc1cc(/C=C/C(=O)c2ccc(NS(=O)(=O)c3ccc(C)cc3)cc2)cc(OC)c1O
O=C(NCc1ccccc1)C1=C[C@@H](c2csc3ccccc23)C[C@@H](OCCCCO)O1
COc1ccc(-c2cc(C(F)(F)F)nc(S(C)(=O)=O)n2)cc1
Cc1ccc2c(C(=O)CCl)c(C)[nH]c2c1
Cc1cc(C)c(C(=O)/C=C/c2ccc(C(C)C)cc2)c(=O)[nH]1
O=C(Nc1nnc(-c2ccc3c(c2)CCCC3)o1)c1ccccc1
OCCCNc1cc(-c2ccnc(Nc3cccc(Cl)c3)n2)ccn1
COc1ccc(-n2nc(C#N)c(Cl)cc2=O)cc1
CCCN(CCC)S(=O)(=O)c1ccc(C(=O)Nc2nnc(-c3cc(OC)cc(OC)c3)o2)cc1
Cc1cccc(C)c1OCC(=O)OC/C(O)=C(\C#N)c1nc2ccccc2[nH]1
COc1ccc(-c2cc(C(F)(F)F)nc(S(C)(=O)=O)n2)cc1OC
O=C(/C=C/c1ccc2c(c1)OCO2)Nc1nc(-c2ccccc2)cs1
Br.CCCCCCCCCn1c2c(c(=N)c3c1CCC3)CCC2
CC1(C)CC(N2CCN(C(c3ccccc3)c3ccccc3)CC2)=CC(=[N+]2CCCCC2)C1.[I-]
COC(=O)C1CCCCN1C(=O)c1cc(COc2cccc3cnccc23)on1 (stereo not drawn)
COc1ccc2cc3c(N)nn(C(=O)c4cccc([N+](=O)[O-])c4)c3nc2c1
Cc1cc(C(=O)NC2CCCc3c2cnn3-c2ccc(C)c(C)c2)n(C)n1 (stereo not drawn)
CC(C)(C)C(=O)Nc1ccc(NC(=O)c2ccco2)nc1
Cc1ccc(NC(=O)O/N=C/c2c(C)nn(C(C)(C)C)c2C)cc1Cl
c1cc(-c2nnc3sc(C4CCCCC4)nn23)ccn1
O=C(Nc1nccs1)c1sc2cc(Cl)ccc2c1Cl
COc1ccc(-c2cc(C)no2)cc1S(=O)(=O)N1CCN(c2ccccc2F)CC1
COc1ccc(C)cc1NC(=O)c1ccccc1NS(=O)(=O)c1ccc(Cl)s1
O=C(N/N=C/c1ccccn1)c1sc2ccccc2c1Cl
COc1ccc(CCNc2ncnc3sccc23)cc1OC
O=C(c1ccccc1)c1nn(-c2ccc(Cl)cc2)c(=O)cc1C(F)(F)F
Cc1ccccc1Nc1nc(N)nc(CCl)n1
O=C(Nc1ccc(S(=O)(=O)N2CCOCC2)cc1)c1ccc(CN2CCc3ccccc3C2)cc1
CCCCCc1cc(O)c2c(C)cc(=O)oc2c1
CC1Cc2ccccc2N1C(=S)NC(=O)c1cccc(Br)c1 (stereo not drawn)
OCCCNc1ncnc2scc(-c3ccc(Cl)cc3)c12
COc1ccc2cc3c(N)nn(C(=O)Cc4ccccc4OC)c3nc2c1
Cc1ccc(C)c(N2CCN(C(=O)CCS(=O)(=O)c3ccc4c(c3)NC(=O)C(C)S4)CC2)c1 (stereo not drawn)
CCOc1cc(C)c(Cl)cc1S(=O)(=O)n1nnc2ccccc21
COc1ccc2sc3c(=O)[nH]c4ccccc4c3c2c1
Cc1c(CCC(=O)O)c(=O)oc2cc3oc4c(c3cc12)CCCC4
CCCOc1cccc(-c2cc(C(=O)N/N=C/c3ccccn3)c3ccccc3n2)c1
COc1cc(/C=C/c2ccc3cccc(O)c3n2)ccc1O
O=C(Nc1nnc(-c2ccc3c(c2)CCCC3)o1)c1ccc(Cl)cc1Cl
O=c1oc2ccc(Br)cc2cc1S(=O)(=O)c1ccc(F)cc1
Cc1ccc(-c2csc(NC3OC(=O)c4ccccc43)n2)cc1 (stereo not drawn)
COCCn1c(C)cc(C(=O)COC(=O)c2cccc(O)c2)c1C
CC(C)(C)c1ccc(C(=O)N2CCCCCC2=O)cc1
O=[N+]([O-])c1cc([N+](=O)[O-])c2oc(-c3ccccc3)c(Br)c2c1O
C/C(=N\NC(=O)c1ccc(Cl)c(Cl)c1)c1ccccn1
CCOC(=O)c1ccc(NC(=O)Cn2ncc(Cl)c(Cl)c2=O)cc1
COc1ccc(-c2cc(N)n(S(=O)(=O)c3c(F)c(F)c(F)c(F)c3F)n2)cc1OC
CCN1/C(=C/C=C/C=C/C=C/c2sc3ccccc3[n+]2CC)Sc2ccccc21.[I-]
Cc1ccc(NC(=O)/C=C/c2ccc([N+](=O)[O-])s2)c(C)c1
O=C1N/C(=N\N=C\c2ccccn2)SC1Cc1cccc(SC(F)F)c1 (stereo not drawn)
COc1cc(NC(=O)c2ccccc2NS(=O)(=O)c2ccc(Cl)s2)cc(OC)c1
O=C(NC1CCCCC1)c1sc(=S)n2c1[nH]c(=O)c1ccccc12
CN(C)c1ccnc2sc(C(N)=O)c(N)c12
COc1ccc2cc3c(N)nn(C(=O)c4ccccc4Cl)c3nc2c1
Cc1ccc2c(c1)[nH]c1c(N3CCN(Cc4ccccc4)CC3)ncnc12
C/C(=N\NC(=O)c1ccccc1Cl)c1ccccn1
Cc1nnc(N2CCCC(C(=O)Nc3cc(F)ccc3F)C2)c2nn(-c3ccccc3)c(C)c12 (stereo not drawn)
COc1cc(/C=C/c2ccc3cccc(O)c3n2)cc(OC)c1OC
Cn1c(Sc2ccc(Br)cc2)c(C=O)c2ccccc21
O=C(NC(=C(Cl)Cl)S(=O)(=O)c1ccc(Cl)cc1)c1ccccc1
CC1=C(C(=O)OCc2ccc3c(c2)OCO3)C(c2ccc(O)c([N+](=O)[O-])c2)NC(=O)N1 (stereo not drawn)
O=C(Oc1cc2oc(=O)cc(-c3ccccc3)c2cc1Cl)C1CCCCC1
COc1ccccc1NS(=O)(=O)c1cccc(-n2c(O)c(C=Nc3ccccc3C(=O)O)c3ccccc3c2=O)c1
O=C(CCl)N(Cc1ccccc1)c1ccccc1
O=C(Nc1ccc(S(=O)(=O)Nc2ccc(F)cc2)cc1)c1ccc(CN2CCOCC2)cc1
COc1ccc(/C=C2\Sc3ccc(C(=O)N4CCN(Cc5ccccc5)CC4)cc3N(C)C2=O)cc1OC
Cc1nc(N)c(C#N)c(-c2cccnc2)c1-c1ccccc1

From the GenesisPotency data set
